In PubChem BioAssay (EPA / NIEHS):
Activity calls are given as the source filed them. How the source made its calls: active means hit-call score of the fitted dose curve at least 0.9, where 1 is the maximum; inactive means score below 0.9.

What follows are molecules tested on flavin-containing dimethylaniline monooxygenases 3 (FMO3), FMO3 (gene 2328) (assay: LTEA_HepaRG_FMO3: Life Technologies and Expression Analysis (LTEA) Assay for flavin-containing dimethylaniline monooxygenases 3 (FMO3) using HepaRG (AID 2283453;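 on AC50: FMO3 transcript by TaqMan qRT-PCR normalized to ACTB GAPDH and POLR2A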)). Details: mRNA level, 48 h; actives raise or lower the signal.
Description: LTEA_HepaRG is a cell based, multiplexed-readout assay that uses HepaRG, a human liver cell line, with measurements taken at 48 hours after chemical dosing on a 96-well plate.LTEA_HepaRG_FMO3 is one of 102 assay component(s) measured in the LTEA HepaRG cell culture assay. It is a marker of NR mediated metabolism.Data from the assay component LTEA_HepaRG_FMO3 was analyzed into 1 endpoint. This assay endpoint, LTEA_HepaRG_FMO3, was analyzed with bidirectional fitting relative to DMSO as the negative control and baseline of activity. Using a type of inducible reporter, measures of mRNA induction for gain or loss-of-signal activity can be used to understand regulation of transcription factor activity. To generalize the intended target to other relatable targets, this assay endpoint is annotated to the oxidoreductase intended target family, where the subfamily is […].
A total of 1060 chemcials from the ToxCast library were tested in eight-point concentration-response experiments. Cell culture and cytotoxicity assays were conducted at Thermo Fisher Scientific's Custom Services facility (Madison, WI). A single lot of human HepaRG cells (Thermo Fisher Scientific, Frederick, MD) was used for the cell culture experiments. 96-well format collagen type I coated plates of human HepaRG cells were prepared using established methods. Briefly, cryopreserved HepaRG cells were thawed, plated at a density of approximately 100,000 cells/well in HepaRG Thaw, Plate, and General Purpose media (HPRG770, Thermo Fisher Scientific), and incubated for 48 hours. 0.5% DMSO was selected as vehicle control to balance the requisite need of DMSO in HepaRG cultures to maintain differentiation (for example, baseline metabolism, proportions of hepatocytes vs. cholangiocytes), while enabling further hepatic receptor pathway activation (for example, PXR and CAR) in response to chemical exposure. 48 hours after plating, the culture medium was replaced with HepaRG Serum-Free Incudtion Media. Cells were exposed to each test chemical in duplicate and maintained in CO2 incubators for another 48 hours. Chemical plates were thawed to room temperature and 200x concentrations of treatment groups were prepared. 8-point conentration-reponse curves were made with the highest exposure at 100 uM, followed by half-log dilutions, all in 0.5% DMSO. Each test plate contained variouse controls, induction positive controls (1mM phenobarbital), cytotoxicity positive controls ([…] aflatoxin B1), vehicle controls (0.5% DMSO), and total lysis controls (0.5% DMSO). Cell morphology images were taken using an Essen IncuCyte FLR automated microscope, with six 96-well plates imaged in about 24 minutes. Images were captured and exported and JPEG files. Spent culture media was transfered to black-well plates for the LDH assay, and remaining media was sorted at -80 C for later use. Cells were treated with RLT buffer and frozen until shipped for gene expression analysis. Total RNA was isolated from the cell suspension in 75 uL of Buffer RLT (Qiagen, Germantown, MD 20874) by Quintiles/Expression Analysis (Durham, NC) using a custom isolation procedure. Total RNA from each plate well was transferred to a preamplification plate. Fluidigm's 96.96 Dynamic ArrayTM (Fluidigm, Amsterdam, the Netherlands) technology was used for gene expression analyses by quantitative reverse transcription polymerase chain reaction (qRT-PCR, performed by Quintiles/Expression Analysis, Durham, NC)89. Standard TaqManTM Assays (Applied Biosystems/ThermoFisher Scientific, Foster City, CA) were used to assess the expression of 93 genes selected based on their selectivity and sensitivity to important hepatic receptors known to be modulated by environmental chemicals; importance in human hepatocyte functionality; and hepatotoxicity. […]

AC50, active:
CCc1cc(C2=C(C(=O)O)N(c3ccccc3C(F)(F)F)S(=O)(=O)c3ccccc32)cc2c1OCO2 78.8 µM
Nc1nc(Cl)nc2c1ncn2[C@H]1C[C@H](O)[C@@H](CO)O1 2.05 µM
Cc1c(C)c2c(c(C)c1O)CCC(C)(COc1ccc(CC3SC(=O)NC3=O)cc1)O2 (stereo not given) 93 µM
CCN(CC)CCOc1ccc(C(=C(Cl)c2ccccc2)c2ccccc2)cc1 22 µM
CN(C)C(=O)NC1(c2ccccc2)CCN(CC[C@@]2(c3ccc(F)c(F)c3)CN(C(=O)c3ccccc3)CCO2)CC1 57 µM
Cc1ccc(-c2cc(C(F)(F)F)nn2-c2ccc(S(N)(=O)=O)cc2)cc1 76.8 µM
CN(C)C(=O)NC1(c2ccccc2)CCN(CCC[C@]2(c3ccc(Cl)c(Cl)c3)CCCN(C(=O)c3ccccc3)C2)CC1 18.8 µM
O=C(N[C@@H](c1ccccc1)[C@@H]1CCCCN1)c1cccc(C(F)(F)F)c1Cl 53.7 µM
CC(=O)O[C@]1(C(C)=O)CC[C@H]2[C@@H]3C=C(Cl)C4=CC(=O)[C@@H]5C[C@@H]5[C@]4(C)[C@H]3CC[C@@]21C 36.1 µM

outcome, inactive:
CCCCCCC(CCCCCCCCCCC(=O)OCC(COC(C)=O)OC(C)=O)OC(C)=O (stereo not given)
O=C(O)c1cccnc1
CCCC(=O)O
CC(=O)[C@@]1(O)CC[C@H]2[C@@H]3CCC4=CC(=O)CC[C@]4(C)[C@H]3CC[C@@]21C
CO[C@@H]1COCC[C@@H]1N[C@@H]1CC[C@@](C(=O)N2CCc3ncc(C(F)(F)F)cc3C2)(C(C)C)C1
O=C1O[C@H]([C@H](O)CO)C(O)=C1O
O=Cc1ccccc1C=O
COC(=O)CCCC(=O)OC
CCCCC(CC)CO (stereo not given)
CCCCCCCCCC[N+](C)(C)[O-]
O=C1NC(=O)C(c2ccccc2)(c2ccccc2)N1
O=C1c2c(O)cccc2Cc2cccc(O)c21
OCC(CO)n1cnc(-c2ccc(F)cc2)c1-c1ccnc(Oc2ccccc2)n1
CC(=O)OCC(COC(C)=O)OC(C)=O
CC(C)(C)c1ccccc1
O=C(O)CC(O)(CC(=O)O)C(=O)O
C#CC(O)C(CC)CCCC (stereo not given)
CS(=O)(=O)c1ccc([C@@H](C[C@H]2CCC(=O)C2)C(=O)Nc2cnccn2)cc1Cl
Cc1ccc(C(C)(C)C)c(O)c1
CCCCCCCCCCCCCCOS(=O)(=O)O
NCCOCCOCCN
CCCCc1nc2cccnc2n1Cc1ccc(-c2ccccc2-c2nnn[nH]2)cc1
CCCCCCC(C=O)=Cc1ccccc1
CCOCCOCCO
COC(=O)CCC(=O)OC
CCC(C)N(C)C(=O)c1cc2ccccc2c(-c2ccccc2Cl)n1 (stereo not given)
OCC(O)CO
C/C=C/c1ccc(OC)cc1
CCCC[C@H]1CN(CC2CCOCC2)C(=O)OC12CCN(C1(C)CCN(C(=O)c3c(C)ncnc3C)CC1)CC2
CC(C)c1cccc(C(C)C)c1
Oc1ccccc1O
